ELG1 genotox = genotoxicity induction in ELG1-luciferase HEK293T cells. HEK293T ELG1-luciferase reporter, luminescence, 16 h. Potency, µM (highest dose often 46 µM), for the others: top-dose activity change, positive = activation, hits mostly activators. 330,000 compounds, 1.3% hits. AID 504466; further: % of control where 0% means no effect; nearly all actives have a fitted effect of over 60% in size
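After overnight (16 hr) compound treatment at 37 °C, ELG1-luciferase HEK293T cells were lysed with ONE-Glo; luminescence quantified 30 min later at room temperature.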
FLuc counter = firefly luciferase modulation, counter-screen for miR-21 project; 360,000 compounds, 6.9% hits; AID 588342; Potency, µM (top dose mostly 57.5 µM), for the others: top-dose activity change, negative = inhibition, most hits filed as inhibitors; purified FLuc, Km substrates, luminescence inhibition;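 further: plate controls were vehicle for no effect and reference inhibitor for full effect; nearly all actives have a fitted effect of over 55% in size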
Target sequence (P08659 whole entry, looked up): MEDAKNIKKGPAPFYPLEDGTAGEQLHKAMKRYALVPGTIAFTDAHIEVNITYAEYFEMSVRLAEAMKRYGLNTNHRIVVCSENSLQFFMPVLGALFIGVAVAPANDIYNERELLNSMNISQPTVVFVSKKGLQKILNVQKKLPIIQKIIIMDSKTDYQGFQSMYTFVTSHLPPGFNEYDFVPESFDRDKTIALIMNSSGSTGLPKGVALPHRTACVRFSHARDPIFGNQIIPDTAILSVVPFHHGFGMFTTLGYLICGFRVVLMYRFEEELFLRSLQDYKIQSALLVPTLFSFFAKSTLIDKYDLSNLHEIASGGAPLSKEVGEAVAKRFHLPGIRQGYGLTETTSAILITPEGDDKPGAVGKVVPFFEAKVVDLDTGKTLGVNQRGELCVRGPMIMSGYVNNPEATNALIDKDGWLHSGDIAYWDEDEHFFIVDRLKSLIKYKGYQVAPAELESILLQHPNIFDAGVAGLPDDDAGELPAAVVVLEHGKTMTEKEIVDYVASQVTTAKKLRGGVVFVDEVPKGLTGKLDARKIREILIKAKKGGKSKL
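Biochemical qHTS of compounds, final roughly 60 µM downward over six points, against 10 nM purified firefly luciferase using Km concentrations of substrates (10 uM D-luciferin, 10 uM ATP) in Tris acetate pH 7.5 buffer; luminescence output.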
ELG1 repair inh = ELG1-dependent DNA repair inhibition | Potency, µM (top dose mostly 46.1 µM), inactives show at the highest dose activity change, negative = inhibition, usual class: inhibitors | HEK293T ELG1-luciferase reporter, luminescence, 16 h; DNA damage induced by 5-fluorouridine | 330,000 compounds, 2.3% hits | AID 504467; further: on the % scale 0 is the no-effect control and ±100 the full control effect; nearly all actives have a fitted effect of over 55% in size
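DMSO vehicle served as the neutral condition. Each well held 2,000 cells given 5-fluorouridine plus compound; after 16 hr at 37 °C/5% CO2, ONE-Glo was added and luciferase measured 30 min later.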
NPC1 prom act = NPC1 promoter activation; Huh7 NPC1 promoter luciferase reporter, 24 h; Potency, µM (titrated, usually from 9.22 µM), without a hit: top-dose activation, usual class: activators; 320,000 compounds, 2.4% hits; AID 485313; further: % of control where 0% means no effect; nearly all actives have a fitted effect of over 60% in size
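Quantitative HTS used a cell-based reporter: Huh7 cells stably bearing the NPC1 promoter upstream of luciferase were treated with compounds for 24 h, and promoter activation was read as luminescence.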
Rab9 prom act = Rab9 promoter activation; Potency, µM (doses to about 9.22 µM), for inactives: top-dose activation, negative = inhibition, actives largely listed as activators; Huh7 Rab9 promoter-luciferase reporter, luminescence, 24 h; 320,000 compounds, 2.8% hits; further: % of control where 0% means no effect; nearly all actives have a fitted effect of over 60% in size
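Luminescence from Amplite-detected luciferase (10 minutes, ambient) reports Rab9 promoter activation. Before that, stable Rab9-luciferase Huh7 cells (1500/well, reduced-serum OP-MEM I plus 10% FBS) were exposed to compound for 24 hours at 37C.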
SMN2 splice enh = enhancers of SMN2 splice variant expression. HEK293 SMN2-luciferase splicing reporter, luminescence, 30-36 h. Potency, µM (top dose mostly 46.1 µM), inactives show top-dose activity change, positive = activation, most hits filed as activators. 210,000 compounds, 2.8% hits; further: % of control where 0% means no effect; nearly all actives have a fitted effect of over 55% in size
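HEK293 cells carry an SMN2 […]–luciferase reporter in which exon 7 inclusion puts luciferase in frame. Cells were plated 10-12 h before compound addition, then incubated 30-36 h at 37C. ONE-Glo luminescence was read; sodium butyrate at 4.5 mM final served as control.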
ELG1 FLuc counter = luciferase inhibition in cell-free luciferin readout for ELG1 hits; shares compounds with ELG1 repair inh; cell-free firefly luciferase luminescence counter-screen, ViewLux; Potency, µM (titrated, usually from 46.1 µM), for inactives: at the highest dose activity change, negative = inhibition, usual class: inhibitors; 350 compounds, 3% hits; AID 624247; further: on the % scale 0 is the no-effect control and ±100 the full control effect
ELG1 Luc conf = inhibits ELG1-dependent DNA repair in HEK293T cells, confirmed; shares compounds with ELG1 repair inh; HEK293T ELG1-luciferase levels, luminescence; cells co-treated with 5-fluorouridine; Potency, µM (highest dose often 46.1 µM), for inactives: at the highest dose activity change, negative = inhibition, usual class: inhibitors; 670 compounds, 68% hits; AID 624248; further: on the % scale 0 is the no-effect control and ±100 the full control effect; nearly all actives have a fitted effect of over 55% in size
ELG1 MMS Luc = inhibits ELG1-dependent repair under MMS stimulation in HEK293T cells; shares compounds with ELG1 repair inh; 670 compounds, 53% hits; HEK293T luciferase-tagged ELG1 level, MMS stimulated; Potency, µM (titrated, usually from 46.1 µM), without a hit: at the highest dose activity change, negative = inhibition, most hits filed as inhibitors; further: on the % scale 0 is the no-effect control and ±100 the full control effect; nearly all actives have a fitted effect of over 60% in size
ELG1 5FU viab = confirmation of ELG1 repair inhibitors: viability with 5FU; shares compounds with ELG1 repair inh; cell viability with 5-FU, ELG1-dependent repair; Potency, µM (highest dose often 46.1 µM), inactives show top-dose activity change, negative = viability loss, actives largely listed as cytotoxic; 670 tested, under 10 active; AID 624250;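 further: ELG1-luc HEK293T cells cotreated with 5-fluorouridine at 10 µM final; viability measured 16 h after compound addition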
ELG1 MMS viab = confirmation of ELG1 repair inhibitors: viability with MMS. Potency, µM (series often up to 46.1 µM), without a hit: at the top dose activity change, negative = viability loss, usual class: cytotoxic. Cell viability with MMS, ELG1-dependent DNA repair. 670 compounds, 33% hits. AID 624251. shares compounds with ELG1 repair inh;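 further: ELG1-luc HEK293T cells co-treated with 10 µM MMS; viability read 16 h after compound addition; on the % scale 0 is the no-effect control and ±100 the full control effect; nearly all actives have a fitted effect of over 60% in size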
ELG1 unstim viab = counter-screen for ELG1 repair inhibitors: unstimulated cell viability; shares compounds with ELG1 repair inh; cell viability counter-screen, unstimulated, luminescence; 900 compounds, 8% hits; Potency, µM (titrated, usually from 45.9 µM), for the others: at the top dose activity change, negative = loss of viability, usual class: cytotoxic;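 further: compound exposure lasted 16 hours before reading; on the % scale 0 is the no-effect control and ±100 the full control effect; nearly all actives have a fitted effect of over 55% in size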
FLuc biochem = inhibits purified firefly luciferase, counter-screen for ELG1 hits; shares compounds with ELG1 repair inh; purified firefly luciferase, luminescence counter-screen; Potency, µM (top dose mostly 57.5 µM), for inactives: top-dose activity, negative = inhibition, usual class: inhibitors; 350 compounds, 10% hits; further: on the % scale 0 is the no-effect control and ±100 the full control effect
Active calls of the source: *; ? = inconclusive; . = no result given; [ ] = dose if it differs, or a comment. A selection: hits, their analogues and other compounds. The true share with any hit is near 9.2%. The call rests on the fitted dose curve; in most records, active means well fitted curve in the direction sought with a large enough effect; inconclusive means small, poorly fitted or top-dose-only effect, or another doubt; inactive means no such curve, though single readings can be large; an effect the other way counts as inactive or inconclusive. Potency means the concentration at half of the fitted maximal effect.

SMILES	ELG1 genotox	FLuc counter	ELG1 repair inh	NPC1 prom act	Rab9 prom act	SMN2 splice enh	ELG1 Luc conf	ELG1 MMS Luc	ELG1 5FU viab	ELG1 MMS viab	ELG1 unstim viab	others
Cc1ccc(-c2nnc(SCC(=O)Nc3ccccc3F)o2)cc1	0.16µM*	?	?	?	?	-65%	.	.	.	.	?	ELG1 FLuc counter=8.9µM*;FLuc biochem=18µM*
CC(C)COc1ccc(-c2nn(-c3ccccc3)cc2CO)cc1	0%	?	-13%	0%	-5%	.	.	.	.	.	.
CN(C)c1ccnc2sc(C(N)=O)c(N)c12	-25%	-6%	0.82µM*	17%	13%	1%	1.3µM*	4.5µM*	6%	1%	-5%	ELG1 FLuc counter=?;FLuc biochem=0%
COc1ccccc1N1CCN(C(=O)c2cc3c(s2)CCC3)CC1	-2%	-3%	-16%	1%	0%	-15%	.	.	.	.	.
CC(NC(=O)Cn1ccc2cc(S(=O)(=O)N3CCCCCC3)ccc21)c1ccccc1 (centres undefined)	.	2%	.	.	.	.	.	.	.	.	.
CC(C)OCCCNC(=O)CSc1c2c(nc3ccc(Cl)cc13)CCCC2	.	-6%	.	.	.	-3%	.	.	.	.	.
C=CCCc1ccc(C#N)c(SCc2c(C(=O)OCC)c3cc(OC(C)=O)c(Br)cc3n2C)n1	1%	1%	2.3µM*	-32%	-30%	30%	?	2.8µM*	3%	4µM*	?	ELG1 FLuc counter=10%;FLuc biochem=3%
CCCC1(C)C(C#N)(C#N)C1(C#N)C#N	.	.	.	-35%[46.1 µM]	-44%[46.1 µM]	.	.	.	.	.	.
COc1cc2c(C#CCCCO)c(-c3ccsc3)oc(=O)c2cc1OC	5%	.	4.1µM*	.	.	.	6.3µM*	?	-1%	?	?
Cc1ccc(Cl)cc1N1CCN(C(=O)COc2cc(=O)n(C)c3ccccc23)CC1	.	7%	.	.	.	-39%	.	.	.	.	.
COc1cc(NC(=O)c2cc(-c3ccccc3)nc3c2cnn3C(C)C)cc(OC)c1OC	-14%	.	3.7µM*	.	.	.	7.1µM*	?	?	?	25µM*
COc1ccc(-c2cc(C(F)(F)F)n3ncc(C(=O)NCc4ccco4)c3n2)cc1	7%	5%	1.3µM*	-6%	-1%	-19%	1.8µM*	?	?	-8%	-12%	ELG1 FLuc counter=0%;FLuc biochem=-12%
Cc1ccc(S(=O)(=O)c2nnn3c2nc(NCc2ccc4c(c2)OCO4)c2sccc23)cc1C	.	-6%	.	.	.	.	.	.	.	.	.
O=C(/C=C1\NC2(CCCC2)Cc2ccccc21)C(=O)N/N=C/c1ccccc1O	1%	-2%	2.3µM*	-20%	-24%	-80%	?	8.9µM*	0%	?	-5%
O=C(O)C1CSC(c2coc3ccccc3c2=O)N1 (centres undefined)	1%	3%	-1%	1%	-9%	19%	.	.	.	.	.
Cc1ccc(C)c(N2CCN(C(=O)C(C)n3c(C)c4cnn(-c5ccccc5)c(=O)c4c3C)CC2)c1 (centres undefined)	.	-3%	.	.	.	-4%	.	.	.	.	.
CN(C)c1ccc(-c2cc3ccccc3c(=O)o2)cc1	?	.	?	.	.	.	.	.	.	.	?	ELG1 FLuc counter=86%;FLuc biochem=0.18µM*
NNC(=O)c1oc2nc(-c3ccco3)cc(-c3ccco3)c2c1N	-11%	0%	?	-5%	1%	.	.	.	.	.	.
COc1ccc(CNC(=O)CCSc2nc(-c3ccc4c(c3)OCO4)cc(C(F)(F)F)n2)cc1	7%	-3%	3.3µM*	5%	2%	-7%	7.9µM*	2%	?	-3%	0%
O=C1c2cc(F)ccc2-n2c1nc1ccccc1c2=O	-8%	-7%	0.18µM*	-40%	-35%	.	20µM*	1.1µM*	-11%	1.8µM*	?	ELG1 FLuc counter=5%;FLuc biochem=-16%
COc1cc(CNc2ccc(N3CCOCC3)cc2)cc(Br)c1OC	-5%	-8%	?	-6%	2%	-10%	.	.	.	.	.
Cc1ccccc1Nc1nc(-c2sc(NC(=O)c3cccc(Cl)c3)nc2C)cs1	0%	?	3%	-1%	0%	-18%	.	.	.	.	.
CCCCc1ccc(NC(=O)C(=O)NCCN2CCN(Cc3ccc([N+](=O)[O-])cc3)CC2)cc1	12%	5%	3.3µM*	-32%	-32%	-77%	?	0.79µM*	0%	1.3µM*	-15%
Cc1ccc(NC(=O)CN2CCCN(Cc3cc(C)ccc3C)S2(=O)=O)c(Cl)c1	.	-9%	.	.	.	.	.	.	.	.	.
CCC(=O)N1CCc2cc(CNC(=O)Nc3cc(OC)c(OC)c(OC)c3)ccc21	.	3%	.	.	.	.	.	.	.	.	.
COc1ccc(C)cc1NC(=O)c1nnn(CC(=O)Nc2c(C)cccc2C)c1N	.	-2%	.	.	.	.	.	.	.	.	.
